Test results: ChEMBL document CHEMBL3988442, “University of Dundee, Small-Polar-MMV Screening Library” (2021)

Assays:
[1] = biological target: T1, Aspartate--tRNA(Asp/Asn) ligase (Mycobacterium tuberculosis (strain ATCC 25618 / H37Rv)) (UniProt P9WFW3); assay: Assay for Asp RNA synthetase-1 from Mycobacterium tuberculosis; assay type: functional; set-up: scale not given: direction of the effect not stated beside the values; details: 30 µM; further: in the data most compounds retested in dose-response had high values
T1 sequence (whole entry): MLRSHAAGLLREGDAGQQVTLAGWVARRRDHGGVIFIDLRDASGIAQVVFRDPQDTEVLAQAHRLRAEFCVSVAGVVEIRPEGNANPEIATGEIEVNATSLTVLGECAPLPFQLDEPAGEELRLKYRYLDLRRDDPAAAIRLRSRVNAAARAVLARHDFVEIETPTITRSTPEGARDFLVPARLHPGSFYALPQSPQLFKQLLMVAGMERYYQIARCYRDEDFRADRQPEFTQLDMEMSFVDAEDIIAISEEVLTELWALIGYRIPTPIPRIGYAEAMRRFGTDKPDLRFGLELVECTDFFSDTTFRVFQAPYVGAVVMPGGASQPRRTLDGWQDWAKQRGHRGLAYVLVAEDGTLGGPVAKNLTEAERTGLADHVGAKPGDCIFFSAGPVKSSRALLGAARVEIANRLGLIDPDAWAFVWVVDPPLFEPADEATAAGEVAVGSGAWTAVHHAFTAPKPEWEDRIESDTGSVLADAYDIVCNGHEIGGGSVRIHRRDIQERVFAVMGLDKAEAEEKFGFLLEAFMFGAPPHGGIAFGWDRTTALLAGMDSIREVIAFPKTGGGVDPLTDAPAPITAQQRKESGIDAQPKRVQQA

[2] = biological target: Shiga toxin 2 (Escherichia coli O157:H7) (UniProt P09385+P09386); assay: E. coli 0.157:H7 Shiga Toxin SOP - stx2 screening assay; assay type: functional; set-up: scale not given: direction of the effect not stated beside the values; details: 30 µM

Row | Compound | Percent Effect [1] [%] | Percent Effect [2] [%]
1 | c1cc(-c2nc(CN3CCn4c(nnc4C4CC4)C3)cs2)cs1 | -2.61 | -11.5
2 | CC(=O)Nc1nc(C(=O)N2CCCC(n3ccnc3)C2)cs1 (stereo not given) | -1.21 | 0.121
3 | COc1ccnc(C(=O)N2CCCC(c3noc(C)n3)C2)c1 (stereo not given) | 0.885 | 1.38
4 | Cc1cnn(CC2CCCN2C(=O)c2cnc3n[nH]c(C)c3c2)c1 (stereo not given) | -3.6 | -40.6
5 | CCN(CC1CCCO1)C(=O)Nc1cc(OC)c(OC)cc1C (stereo not given) | -2.8 | -9.12
6 | Cc1nc(CN(Cc2cccs2)C2CCS(=O)(=O)C2)oc1C (stereo not given) | -1.77 | 34.6
7 | COc1ccc(C2(CNC(C)c3nnc(C)o3)CCCCC2)cc1 (stereo not given) | 2.67 | -2.63
8 | Cn1nccc1-c1ccc2nc(C3CCN(CCO)CC3)nn2c1 | -1.83 | -15.6
9 | CCc1nc(CN(C)C2CCN(Cc3cnc(C)cn3)C2)no1 (stereo not given) | 1.14 | -48.2
10 | CN(C)C(CNS(=O)(=O)c1ccc(F)cc1F)c1cccn1C (stereo not given) | 0.719 | -2.1
11 | CN(Cc1ccc(Cl)s1)C(=O)c1cccc(OCC(N)=O)c1 | -2.2 | 0.368
12 | O=C(Cn1ccc2ccc(Br)cc21)NCc1ccc(C(=O)O)cc1 | 14.7 | -5.49
13 | COC1CC2(CCN(Cc3ccc4c(c3)OCO4)CC2)C1 | -2.25 | -2.07
14 | CN(C)S(=O)(=O)N1CCCC1CC(=O)c1cccs1 (stereo not given) | 2.35 | -10.2
15 | CN(Cc1ccsc1)C(=O)c1cccc(S(=O)(=O)NC(C)(C)C)c1 | -1.73 | -33.3
16 | Cn1c(CN2CCCC2c2noc(C3CC3)n2)cc(=O)n(C)c1=O (stereo not given) | -4.22 | -7.03
17 | CN(C)C(=O)N1C[C@H](Oc2ccccn2)[C@H]2OCCC[C@H]21 | 2.67 | -3.38
18 | CN1CCCC[C@@H]2[C@H]1[C@@H](c1ccccc1)CCN2C(=O)c1cnccn1 | 0.342 | -18.3
19 | CC(=O)Nc1nc(C(=O)Nc2ccc(F)cc2)cs1 | -0.259 | -5.87
20 | COc1ccccc1S(=O)(=O)Nc1ccc2c(C(=O)O)c[nH]c2c1 | 3.46 | 12.9
